In the library only some 7.5% were active in any assay of this set; here they are far more common.
Rab9 promoter act: Rab9 promoter activation; Huh7 Rab9 promoter-luciferase reporter, luminescence, 24 h; Potency, µM (series often up to 9.22 µM), for inactives: at the highest dose activation, negative = inhibition, actives largely listed as activators; 2.8% of 320,000 active; AID 485297; further: % of control where 0% means no effect; nearly all actives have a fitted effect of over 60% in size
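Quantitative HTS format; Huh7 Rab9-luciferase reporter cells (1500/well) receive compound 2 h post-plating, incubate 24 h at 37 °C, then get luciferase reagent for 10 min before luminescence reading.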
SMN2 splice enh: SMN2 splice variant enhancement; HEK293 SMN2-luciferase splicing reporter, luminescence, 30-36 h; Potency, µM (titrated, usually from 46.1 µM), for the others: top-dose activity change, positive = activation, usual class: activators; 2.8% of 210,000 active; further: % of control where 0% means no effect; nearly all actives have a fitted effect of over 55% in size
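qHTS luciferase splicing reporter: luminescence rises when SMN2 exon 7 is included in transfected HEK293 cells. Compound exposure lasted 30-36 h at 37C, with 4.5 mM final sodium butyrate as control, followed by a ONE-Glo read.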
FLuc modulator: inhibits or activates purified firefly luciferase, miR-21 counter-screen; Potency, µM (titrated, usually from 57.5 µM), inactives show at the highest dose activity change, negative = inhibition, most hits filed as inhibitors; purified FLuc, Km substrates, luminescence inhibition; P08659; 6.9% of 360,000 active;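 further: plate controls were vehicle for no effect and reference inhibitor for full effect; nearly all actives have a fitted effect of over 55% in size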
Target sequence (P08659 whole entry, looked up): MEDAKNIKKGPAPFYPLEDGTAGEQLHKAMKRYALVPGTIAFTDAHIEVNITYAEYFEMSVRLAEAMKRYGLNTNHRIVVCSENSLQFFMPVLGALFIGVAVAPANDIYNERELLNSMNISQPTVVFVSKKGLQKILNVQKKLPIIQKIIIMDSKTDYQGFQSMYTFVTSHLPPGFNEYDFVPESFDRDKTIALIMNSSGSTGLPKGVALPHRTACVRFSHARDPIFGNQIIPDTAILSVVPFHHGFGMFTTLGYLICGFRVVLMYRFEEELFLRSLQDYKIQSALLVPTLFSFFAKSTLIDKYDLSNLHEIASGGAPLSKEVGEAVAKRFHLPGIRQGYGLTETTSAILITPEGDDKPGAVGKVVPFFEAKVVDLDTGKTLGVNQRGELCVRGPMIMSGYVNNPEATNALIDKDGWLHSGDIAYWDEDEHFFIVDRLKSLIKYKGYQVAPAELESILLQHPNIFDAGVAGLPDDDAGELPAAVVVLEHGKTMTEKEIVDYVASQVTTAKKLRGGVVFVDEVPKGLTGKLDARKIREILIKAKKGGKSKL
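Purified P. pyralis luciferase, 10 nM final, with Km-level 10 uM D-luciferin and 10 uM ATP in 50 mM Tris acetate pH 7.5, 10 mM Mg acetate, 0.01% Tween-20, 0.05% BSA; 6-point qHTS titration about 60 µM downward; luminescence read.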
NPC1 promoter act: activates the NPC1 promoter; Huh7 NPC1 promoter luciferase reporter, 24 h; Potency, µM (doses to about 9.22 µM), for the others: at the highest dose activation, actives largely listed as activators; 2.4% of 320,000 active; AID 485313; further: % of control where 0% means no effect; nearly all actives have a fitted effect of over 60% in size
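In 1536-well qHTS, Huh7 cells harboring an NPC1 promoter–luciferase construct received compound for 24 h; activation was quantified by luminescence following luciferase reagent addition.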
ELG1 genotoxic: inducers of genotoxicity in HEK293T ELG1-luciferase cells. HEK293T ELG1-luciferase reporter, luminescence, 16 h. Potency, µM (series often up to 46 µM), inactives show at the top dose activity change, positive = activation, hits mostly activators. 1.3% of 330,000 active; further: % of control where 0% means no effect; nearly all actives have a fitted effect of over 60% in size
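Quantitative HTS format in 1536-well plates. HEK293T ELG1-luciferase reporter cells receive test compound and are incubated 16 hr at 37 °C, 5% CO2; ONE-Glo added, 30 min room temperature, then luminescence read.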
KinaseGlo FLuc: blocks Kinase-Glo luciferase, a counter-screen artifact; Q27757; Kinase-Glo luciferase, ATP luminescence, 8 min; AID 1379; 0.28% of 200,000 active; Potency, µM (series often up to 38.3 µM), for the others: top-dose activity change, negative = inhibition, actives largely listed as inhibitors; further: on the % scale 0 is the no-effect control and ±100 the full control effect; nearly all actives have a fitted effect of over 60% in size
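Compound is pinned into ATP-containing buffer (10 uM ATP, imidazole pH 7.2, 7 mM MgCl2). Kinase-Glo luciferase reagent is then added. Light output is recorded following an 8-min room-temperature incubation.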
The depositor's hits bear a star; ? = inconclusive; . = no result shown; [ ] = another dose, or the depositor's remark. The call rests on the fitted dose curve; in most records, active means well fitted curve in the direction sought with a large enough effect; inconclusive means small, poorly fitted or top-dose-only effect, or another doubt; inactive means no such curve, though single readings can be large; an effect the other way counts as inactive or inconclusive. Potency means the concentration at half of the fitted maximal effect.

SMILES	Rab9 promoter act	SMN2 splice enh	FLuc modulator	NPC1 promoter act	ELG1 genotoxic	KinaseGlo FLuc
COc1ccccc1NC(=O)c1cc(S(=O)(=O)NCCC2=CCCCC2)ccc1F	.	.	1%	.	.	.
O=C(Cc1ccc(S(=O)(=O)N2CCOCC2)s1)OCc1ccc(Cl)cc1	1%	.	5%	-5%	1%	.
N/C(=N\OC(=O)CCc1ccccc1)c1ccccc1Cl	28%	9%	24µM*	7%	?	1%
O=C(CCN1C(=O)c2ccccc2C1=O)NCCC1=CCCCC1	2.5µM*	14%	21µM*	?	30%	8%
Cc1ccc(NC(=O)Cn2cc(S(=O)(=O)N3CCC(C)CC3)c3ccccc3c2=O)c(Br)c1	.	-5%	-2%	.	.	.
Cc1ccc(-c2csc(NC(=O)CN3C(=O)CCC3=O)n2)cc1	-22%	9%	-1%	-2%	4%	-5%
COc1ccc(N2CCN(C3C(=O)c4ccccc4N3C(C)=O)CC2)cc1 (stereo not given)	.	.	-11%	.	.	.
Cc1cc(C)n2nc(SCc3nnc(SCc4ccccc4Cl)s3)nc2n1	-4%	-56%	17µM*	-3%	-1%	4%
Cc1cc(O)c(C2=Nc3ccccc3SC(c3ccc(Cl)cc3)C2)c(=O)o1 (stereo not given)	3%	-60%	4.8µM*	-3%	7.3µM*	-5%
CCN(CC(=O)NCc1ccc(Cl)cc1)C(=O)/C=C/c1ccc(Cl)c([N+](=O)[O-])c1	2%	.	9.5µM*	13%	-6%	.
CCCCOc1ccc(CSc2n[nH]c(C)n2)cc1	?	18µM*	?	?	21µM*	5%
Cc1ccccc1N1CCN(C(=O)CCN2C(=O)c3ccccc3C2=O)CC1	17%	4%	17µM*	1%	5%	-7%
Cc1ccc2nc(NC(=O)COC(=O)c3cccnc3)sc2c1	.	.	.	.	20%	.
O=C(N/N=C/c1ccc(F)cc1)c1c(O)c2ccccc2[nH]c1=O	-3%	.	-2%	1%	0%	.
N#CCCn1c(SCC(=O)c2c[nH]c3ccccc23)nc2ccccc21	10%	-21%	-1%	-2%	0%	1%
O=C(NC(=S)Nc1cccc([N+](=O)[O-])c1)c1ccccc1	4µM*	.	?	?	14%	.
CCc1ccc(OCC(=O)NCC(c2ccc(OC)cc2)N2CCOCC2)cc1 (stereo not given)	.	.	-1%	.	.	.
C[C@H](NS(=O)(=O)c1ccc(Cl)cc1)C(=O)OCC(=O)NC(=O)Nc1ccc2c(c1)OCCO2	21%	?	17µM*	19%	?	-4%
CC1=C(C(=O)Nc2ccc(F)cc2F)C2(CCN(C(C)C)CC2)OC1=O	.	.	2%	.	.	.
O=C(N/N=C/c1ccc[nH]1)c1cc2ccccc2cc1O	9%	.	6.7µM*	9%	25%	.
CCN(CC)S(=O)(=O)c1cc(NC(=O)c2n[nH]c(=O)c3ccccc23)ccc1C	?	-26%	24µM*	6%	-12%	-3%
O=C(Nc1ccc(C(=O)N2CCN(c3cccc(Cl)c3)CC2)cc1)c1nsc2ccccc12	.	.	4.3µM*	.	.	.
Cc1ccc(NC(=O)/C=C/c2ccco2)nc1	22%	14µM*	6µM*	?	4.1µM*	-3%
COc1cccc(CN2CCCC(C(=O)N3CCCCC3)C2)c1 (stereo not given)	-7%	.	1%	0%	-1%	.
C=CCN(CC=C)c1cnn(-c2nc3ccccc3[nH]2)c(=O)c1Cl	0.71µM*	.	6µM*	2µM*	?	14µM*
SMILES	Rab9 promoter act	SMN2 splice enh	FLuc modulator	NPC1 promoter act	ELG1 genotoxic	KinaseGlo FLuc
CCOc1cc(C2C3=C(CC(C)(C)CC3=O)N(CCOC)C3=C2C(=O)CC(C)(C)C3)ccc1O	1%	.	4%	0%	2%	.
CC(=O)Nc1ccc(NC(=O)c2cccc(-c3cc4ccccc4oc3=O)c2)cc1	3.2µM*	10µM*	?	?	10%	-2%
CCOC(=O)c1ccc(NC(=O)CC2C(=O)N(c3ccccc3)C(=O)N2C2CCCCC2)cc1 (stereo not given)	.	14%	4%	.	.	.
Cc1nc(SCc2ccccc2F)c2cnn(-c3ccccc3)c2n1	?	35µM*	?	7%	9%	-4%
CC(=O)c1cccc(NC(=O)C2C3C=CC(C4CC34)C2C(=O)O)c1 (stereo not given)	-4%	-2%	-1%	6%	-1%	7%
CC(=O)c1ccc(NC(=O)c2cc(-c3ccc(Cl)c(Cl)c3)on2)cc1	.	6%	4%	.	.	.
Nc1cc(-c2nn[nH]n2)ccc1F	6%	-14%	-1%	-4%	0%	0%
CC1CC1C(=O)OCC(=O)N(C)c1c(N)n(Cc2ccccc2)c(=O)[nH]c1=O (stereo not given)	0%	.	-1%	-3%	2%	.
CC(C)(C)c1ccc(C(=O)NC(=S)NCC2CCCO2)cc1 (stereo not given)	12%	.	27µM*	7%	4%	.
Cc1nn(C)c(C)c1CNC(=O)Nc1cccc(Cl)c1	?	.	?	21%	-1%	0%
CCOc1ccc(NC(=O)CN(C)C(=O)c2cc(-c3ccc(OC)cc3)nc3ccccc23)cc1OCC	2%	.	13µM*	-1%	-27%	.
O=C(CN1CCN(c2nc(-c3ccccc3)cs2)CC1)Nc1ccc2c(c1)OCO2	0%	-16%	7%	-4%	1%	0%
CCCOc1ccc(C(=O)Nc2ccc(Cl)c(-c3nc4ncccc4o3)c2)cc1	.	-3%	?	.	.	.
C(=C\c1nnc(-c2cccs2)o1)/c1ccccc1	2.5µM*	?	5.4µM*	2.5µM*	?	-6%
Cc1ccc(C)c(-n2cc(-c3ccccc3)nc2SCC(=O)Nc2ccccc2)c1	.	.	4%	.	.	.
Cc1cnc(NC(=O)c2ccc3c(c2)OCCO3)s1	0.1µM*	.	0.11µM*	?	?	.
CCCCCn1c(C(C)NC(=O)c2ccccc2)nc2ccccc21 (stereo not given)	.	-1%	-3%	.	.	.
CC(C)NC(=O)CSc1cn(CC(=O)N2CCCCCC2)c2ccccc12	.	.	-4%	.	.	.
Cc1cc(Nc2ccc(Br)cc2)nc(C)n1	.	.	21µM*	.	.	.
O=C(NC1CCS(=O)(=O)C1)c1cn(-c2ccccc2)nc1-c1ccccc1 (stereo not given)	-3%	-11%	15µM*	-5%	4%	-3%
Clc1ccc(-c2cn3cc(Cc4ccccc4)sc3n2)cc1	.	5.6µM*	0.24µM*	.	.	.
COc1ccc(/C=C/C(=O)NCC(=O)N/N=C(/C)c2ccc(Cl)cc2)cc1	1%	.	-5%	1%	13%	.
O=C(/C=C/C(=O)N1CCc2ccccc2C1)N1CCc2ccccc2C1	-2%	.	-3%	0%	-2%	.

Screens (PubChem BioAssay)
